Pf Dd2 inh: blocks growth of Plasmodium falciparum Dd2 parasites. AID 1159554. P. falciparum Dd2 growth, SYBR Green, 72 h; hits give low values. activity change, % at 10 µM. 94,000 tested, 2.3% active; in the data active = activity change below about -80%; inconclusive = no clear call, values can overlap the other calls
C diff HTS: C. difficile growth inhibition | Clostridium difficile clinical isolate growth, OD600, 24 h; hits give low values | 86,000 tested, 0.25% active | growth activity, negative = inhibition, % at 16 µg/mL (by protocol) | AID 1259249;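 active = mean growth activity at or below -80% and every replicate also at or below -80%; inconclusive = mean at or below -80% but some replicate above -80%; inactive = mean growth activity above -80%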;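 note: 0% = DMSO wells and -100% = levofloxacin 16 µg/mL wells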
T cruzi growth-1: inhibitors of T. cruzi proliferation; T. cruzi beta-gal in NIH3T3, GalScreen luminescence, 90 h; inhibition, % at 8.34 µM; 77,000 tested, 5.9% active; AID 624255;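 active = mean inhibition above about 93%, with at least 55% of replicates each passing it, limit read from the data, passing the limit was not always enough; inconclusive = only one of those two conditions holds; inactive = neither condition holds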
T cruzi growth-2: inhibitors of T. cruzi proliferation | 5,600 tested, 72% active | AID 651739 | T. cruzi beta-gal in NIH3T3, GalScreen luminescence, 90 h | shares compounds with T cruzi growth-1 | inhibition, % at 8.35 µM;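 active = mean replicate inhibition above about 95% and at least 55% of replicates individually reaching it, limit read from the data; inconclusive = only one of the two criteria is met; inactive = neither criterion is met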
T cruzi growth-3: Trypanosoma cruzi proliferation inhibition; shares compounds with T cruzi growth-1; T. cruzi beta-gal in NIH3T3, GalScreen luminescence, 90 h; inhibition, % at 2.09 µM; 5,600 tested, 21% active; AID 651740;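 active = mean inhibition above about 95%, with at least 55% of replicates also reaching it, limit read from the data; inconclusive = meets just one of the two conditions; inactive = meets neither condition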;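 note: plate controls were neutral control median for no effect and positive control median for full effect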
NIH3T3 tox: NIH/3T3 (mouse) viability loss. shares compounds with T cruzi growth-1. NIH/3T3 viability, CellTiter-Glo ATP luminescence, 90 h. cytotoxicity (signal decrease), % at 8.35 µM. 5,600 tested, 14% active. AID 651742;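 active = mean signal decrease across replicates above about 35% based on untreated-well scatter, with enough replicates individually passing, limit read from the data; inconclusive = no rule stated though some were filed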;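 note: 0% = median of neutral control wells and 100% = median of positive control wells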
NIH3T3 tox 2: kills mouse NIH/3T3 fibroblasts; shares compounds with T cruzi growth-1; 5,600 tested, 56% active; inhibition, % at 24.9 µM; NIH/3T3 viability, CellTiter-Glo ATP luminescence, 90 h; AID 651744;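 active = mean loss of cell viability signal at or above a set limit, and enough replicates individually reaching it; inconclusive = meets only the mean limit or only the replicate share; inactive = meets neither condition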;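 note: 0% = median of neutral control wells and 100% = median of positive control wells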
An asterisk follows results filed as active; ? = inconclusive; / = not tested or not shown. The list is not random: actives were taken first. Their share in the collection is about 6.7%.

SMILES	Pf Dd2 inh	C diff HTS	T cruzi growth-1	T cruzi growth-2	T cruzi growth-3	NIH3T3 tox	NIH3T3 tox 2
C[C@H]1CN([C@@H](C)CO)S(=O)(=O)c2ccc(-c3ccccc3)cc2O[C@H]1CN(C)C(=O)c1ccc2c(c1)OCO2	-7	7	/	/	/	/	/
C[C@H]1CN([C@@H](C)CO)C(=O)c2cccc(NC(=O)Nc3ccc(C(F)(F)F)cc3)c2O[C@H]1CN(C)C(=O)Nc1cccc2ccccc12	-39	2	101*	93	112*	63*	105*
COc1ccccc1CNC(=O)C[C@H]1CC[C@@H]2[C@H](COC[C@@H](O)CN2Cc2cccc(-c3ccncc3)c2)O1	/	2	?	96*	93	29	59*
Cc1ccc(S(=O)(=O)N(C)C[C@H]2OCCCC[C@H](C)Oc3ccc(NS(=O)(=O)c4ccccc4)cc3C(=O)N([C@@H](C)CO)C[C@@H]2C)cc1	-72	4	122*	105*	50	3	5
CN1c2ccc(C3=CCCCC3)cc2[C@H]2[C@H](CCN2C(=O)C2CCC2)[C@@H]1CO	-41	-2	/	/	/	/	/
CCCN(C)C[C@@H]1OCCCC[C@H](C)Oc2ccc(NC(=O)CCC(F)(F)F)cc2C(=O)N([C@@H](C)CO)C[C@@H]1C	/	1	17	/	/	/	/
Cc1ccccc1S(=O)(=O)N1CC[C@@H]2[C@@H](CO)Nc3ccc(-c4ccccc4F)cc3[C@@H]21	-13	7	119*	102*	85	39*	104*
N#C[C@H]1[C@@H](c2ccc(C#CC3CCCC3)cc2)[C@H](CO)N1C(=O)Cc1ccccn1	-51	-1	/	/	/	/	/
C[C@H](CO)N1C[C@H](C)[C@H](CN(C)C(=O)NC2CCCCC2)OCCCC[C@H](C)Oc2ccc(NC(=O)Nc3ccc(C(F)(F)F)cc3)cc2C1=O	-45	3	80	/	/	/	/
CN1C(=O)c2cc(NC(=O)Cc3cccs3)ccc2OC[C@@H]2O[C@@H](CC(=O)N[C@H]3CCN(Cc4ccccc4)C3)CC[C@@H]21	/	-2	?	89	85	-18	4
C/C=C/c1ccc2c(c1)O[C@@H](CN(C)C(=O)CN1CCOCC1)[C@H](C)CN([C@H](C)CO)S2(=O)=O	31	-1	-23	/	/	/	/
C/C=C/c1ccc([C@H]2[C@@H](CO)N(C(=O)Nc3ccccc3F)[C@H]2C#N)cc1	-2	-2	105*	87	56	10	48*
CN1C(=O)c2cc(NC(=O)c3cscn3)ccc2OC[C@@H]2O[C@@H](CC(=O)N3CCCCC3)CC[C@H]21	-15	-5	19	/	/	/	/
C[C@@H]1CN([C@H](C)CO)C(=O)c2cc(NC(=O)Nc3ccc(F)cc3)ccc2O[C@@H](C)CCCCO[C@H]1CN(C)S(=O)(=O)c1ccc(Cl)cc1	-73	-7	88	/	/	/	/
CC(C)CC#Cc1cnc2c(c1)C(=O)N([C@@H](C)CO)C[C@H](C)[C@@H](CN(C)C(=O)Nc1ccccc1F)O2	-48	-23	/	/	/	/	/
CO[C@H]1CN(C)C(=O)c2ccc(NC(C)=O)cc2OC[C@H](C)N(C(=O)C2CC2)C[C@@H]1C	-25	-3	/	/	/	/	/
C[C@H]1CN([C@@H](C)CO)S(=O)(=O)c2ccc(-c3cccc(F)c3)cc2O[C@H]1CN(C)S(C)(=O)=O	-45	-10	138*	102*	69	29	52*
COCC(=O)Nc1ccc2c(c1)C(=O)N(C)[C@H]1CC[C@@H](CC(=O)NCc3ccccc3F)O[C@@H]1CO2	-3	0	-4	/	/	/	/
COc1ccc(S(=O)(=O)N(C)C[C@@H]2Oc3c(NS(=O)(=O)c4ccc(C)cc4)cccc3C(=O)N([C@H](C)CO)C[C@H]2C)cc1	12	-6	/	/	/	/	/
CCS(=O)(=O)N1CCCCN2[C@H](C1)[C@H](c1ccc(-c3cccc(C#N)c3)cc1)[C@@H]2CO	-43	-1	107*	25	-15	11	20
C[C@H]1CN([C@@H](C)CO)C(=O)CCCn2cc(nn2)CO[C@@H]1CN(C)Cc1ccccc1	2	/	-21	/	/	/	/
CC(C)NC(=O)Nc1ccc2c(c1)C(=O)N([C@@H](C)CO)C[C@@H](C)[C@H](CN(C)S(=O)(=O)c1cn(C)cn1)O2	24	-4	-26	/	/	/	/
C[C@@H]1CN([C@@H](C)CO)S(=O)(=O)c2ccc(-c3ccc(F)cc3)cc2O[C@@H]1CN(C)C	-4	-7	29	/	/	/	/
C[C@@H]1CCCCO[C@H](CN(C)Cc2ccncc2)[C@H](C)CN([C@H](C)CO)C(=O)c2cc(NC(=O)CCC(F)(F)F)ccc2O1	25	0	96*	44	0	-5	10
C[C@@H]1CCCCO[C@@H](CN(C)Cc2ccccc2)[C@@H](C)CN([C@@H](C)CO)C(=O)c2cc(NC(=O)Nc3ccccc3)ccc2O1	-34	/	/	/	/	/	/
SMILES	Pf Dd2 inh	C diff HTS	T cruzi growth-1	T cruzi growth-2	T cruzi growth-3	NIH3T3 tox	NIH3T3 tox 2
C[C@@H]1CN([C@H](C)CO)C(=O)c2cccc(NS(=O)(=O)c3cn(C)cn3)c2O[C@@H]1CN(C)Cc1ccccc1	20	-1	2	/	/	/	/
N#C[C@H]1[C@H](c2ccc(C3=CCCCC3)cc2)[C@H](CO)N1C(=O)NC1CCCCC1	20	-25	101*	97*	101*	10	69*
CO[C@H]1CN(C)C(=O)c2ccc(NC(=O)C3CCCC3)cc2OC[C@@H](C)N(C)C[C@H]1C	/	/	-9	/	/	/	/
C/C=C/c1ccc2c(c1)O[C@@H](CN(C)C(=O)Nc1ccc(C(F)(F)F)cc1)[C@H](C)CN([C@@H](C)CO)S2(=O)=O	5	12	108*	97*	?	26	102*
COc1ccc(NC(=O)Nc2ccc3c(c2)C(=O)N([C@H](C)CO)C[C@@H](C)[C@@H](CN(C)Cc2ccc(Cl)c(Cl)c2)OCCCC[C@H](C)O3)cc1	-75	5	126*	90	110*	2	5
CNC[C@H]1OCCCC[C@@H](C)Oc2ccc(NS(=O)(=O)c3ccc(OC)cc3)cc2C(=O)N([C@H](C)CO)C[C@H]1C	-14	-2	12	/	/	/	/
C[C@@H](O)C#Cc1ccc([C@@H]2[C@@H](CO)N3CCCCN(CC4CC4)C[C@H]23)cc1	-45	3	44	/	/	/	/
C[C@H](CO)N1C[C@H](C)[C@H](CN(C)Cc2ccc(C(F)(F)F)cc2)Oc2ccc(NC(=O)C3CC3)cc2CC1=O	11	5	10	/	/	/	/
Cc1ccc(S(=O)(=O)Nc2ccc3c(c2)C(=O)N([C@H](C)CO)C[C@H](C)[C@@H](CN(C)S(=O)(=O)c2ccccc2)OCCCC[C@H](C)O3)cc1	-53	-3	59	/	/	/	/
COc1cccc(NC(=O)N2[C@H](CO)[C@@H](c3ccccc3)[C@H]2CNC(C)C)c1	-74	-5	104*	73	45	-2	-3
COc1ccc(NC(=O)Nc2ccc3c(c2)C(=O)N([C@@H](C)CO)C[C@@H](C)[C@@H](CN(C)C(=O)CCCN(C)C)OCCCC[C@H](C)O3)cc1	71	-3	-3	/	/	/	/
C[C@H](CO)N1C[C@H](C)[C@@H](CN(C)Cc2ccc(-c3ccccc3)cc2)Oc2ccc(NS(C)(=O)=O)cc2CC1=O	-11	45	118*	112*	?	26	105*
C[C@@H]1CCCCO[C@H](CN(C)C(=O)Nc2cccc3ccccc23)[C@@H](C)CN([C@@H](C)CO)C(=O)c2cc(NC(=O)c3ccccc3)ccc2O1	-82*	4	?	107*	84	26	36*

Screening data (PubChem)
